The results in this text go back to PubChem BioAssay AID651899 (Broad Institute, 2012).

Molecules are shown by their SMILES. Measured potencies and affinities stand elsewhere. The source made the active and inactive calls. How the calls were made is not given here.

The experiment can be described thus: HEK293 cell viability loss – plate reader, cherry-pick, cytotoxicity control, dose response (AID 651899).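 Further: cells exposed to compound for 48 hours.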 To be noted: series mostly up to 26 µM.
With `O=C(C[n+]1cc(-c2ccc(Cl)cc2)n2c1CCC2)N1c2ccccc2Sc2ccccc21`, the compound was called inactive.
Next, `CC(=O)CSc1nnc(CSc2ncccn2)n1C1CCCCC1`: “inactive”; `O=C(NC1CCCc2c1cnn2-c1cc(F)cc(F)c1)c1ccc[n+]([O-])c1` (stereo unspecified): “inactive”; `O=c1[nH]c(N2CCN(Cc3ccc4c(c3)OCO4)CC2)nc2c1CCCC2`: “inactive”.
With `CC(=O)N1CC[C@@H]2[C@@H](CO)N(C)c3ccc(-c4ccccc4)cc3[C@@H]21`, the result was inactive.
On to `COc1ccc(Cc2c(-c3ccc(OC)c(OC)c3)nc3c(C)cc(Br)cn23)c(C)c1`, for which the compound was classed as inactive.
On to `CCCN1CCN(C(=O)C2CCN(c3nnc(C)c4c(C)n(-c5ccc(C)cc5)nc34)CC2)CC1`, for which the result was inactive.
Next, `Cc1cc(C)n(-c2ccc(C(=O)Nc3ccc4c(c3)OCO4)cc2)n1`: “inactive”.
Next, `CCCc1c(OCCCOc2ccc(OCC(=O)O)cc2)ccc(C(C)=O)c1O`: “inactive”; `COc1cccc(CNC(=O)c2ccc(NC(=O)C3=CSCCO3)cc2)c1`: “inactive”; `CC(=O)Nc1ccc2nc(-c3cccnc3)[nH]c2c1`: “inactive”.
Take `O=C(C[C@H]1C[C@H]2c3cc(NC(=O)c4cccnc4)ccc3O[C@H]2[C@H](CO)O1)NCc1ccccn1`: the outcome was inactive.
With `CCOC(=O)C1CCN(C(=O)Nc2ccc3snnc3c2)CC1`, the call was inactive.
Consider `COc1ccc(C2c3c(-c4cc(Cl)c(C)cc4O)n[nH]c3C(=O)N2Cc2cccnc2)cc1OC` (stereo unspecified), for which the outcome was inactive.
In the case of `C[C@@H]1CN([C@H](C)CO)C(=O)Cc2cc(NC(=O)Cn3cnnn3)ccc2O[C@H]1CN(C)Cc1ccc2c(c1)OCO2`, the compound was called inactive.
To `O=C(Nc1ccc2c(c1)[C@H]1C[C@@H](CC(=O)N3CCc4ccccc4C3)O[C@@H](CO)[C@H]1O2)c1cccnc1` belongs “inactive”.
Consider `CCn1c(=O)c(=O)n(CC)c2cc(S(=O)(=O)Nc3cc(C)ccc3C)ccc21`, for which the outcome was inactive.
With `O=C(Nc1ccc(F)c(F)c1)c1ccc(-n2cncn2)c([N+](=O)[O-])c1`, the compound was classed as inactive.
Take `CCNC(=O)[C@H]1[C@H](CO)[C@H]2Cn3c(ccc(-c4cccc(F)c4)c3=O)[C@H]2N1C(=O)Cc1cccnc1`: the result was inactive.
`O=C(CSc1nc2cc(C(=O)O)ccc2c(=O)n1-c1ccc(F)cc1)Nc1ccc(F)c(F)c1F`: the result was inactive.
Next, `C=C(C)n1c(=O)n(Cc2ccccc2C)c2ccccc21`: “inactive”; `COc1ccc(-c2ccc3c(c2)[C@H]2[C@H](CCN2C(=O)Cc2cccnc2)[C@H](CO)N3C)cc1`: “inactive”; `COc1cccc(NC(=O)CCC2CCN(C(=O)c3ccc(C(C)=O)s3)CC2)c1`: “inactive”.
For `NC(=O)c1ccc(Oc2cccc3cccnc23)c([N+](=O)[O-])c1`, the outcome was inactive.
With `O=C(c1ccc(Br)s1)N1CCN(Cc2ccc3c(c2)OCO3)CC1`, the compound was called inactive.
To `Cc1cccc(C(=O)NC2CCN(CC(=O)Nc3ccccc3Cl)CC2)c1` belongs “inactive”.
For `O=C(Nc1ccc2c(c1)[C@H]1C[C@@H](CC(=O)N3CCc4ccccc4C3)O[C@H](CO)[C@H]1O2)c1cccnc1`, the call was inactive.
Next, `O=C(O)CSc1ncnc2scc(-c3ccc(Br)cc3)c12`: “inactive”.
With `COc1ccc(C(=O)Nc2cccnc2)cc1OC`, the compound was classed as inactive.
Take `O=C(Nc1cccnc1)c1ccc(Oc2ccccc2)cc1`: the compound was called inactive.
With `O=C(c1ccncc1)N1CC[C@@H]2[C@H](CO)Nc3ccc(Br)cc3[C@@H]21`, the outcome was inactive.
`CCOc1ccc(C(=O)Nc2cc3c(cc2N2CCCC2)n(CC)c(=O)n3CC)cc1OCC`: the compound was classed as inactive.
For `Cc1cnc(C(=O)NC2CC(C)(C)Cc3c2cnn3-c2cccc(F)c2)cn1` (stereo unspecified), the compound was called inactive.
`CC1Cc2nc(SCC(=O)N3CCOCC3)n(-c3ccccc3)c(=O)c2S1` (stereo unspecified): the result was inactive.
Turning to `O=C(c1ccncc1)N1CC[C@@H]2[C@@H](CO)Nc3ccc(Br)cc3[C@@H]21`, the compound was called inactive.
For `CC(=O)c1ccc(N2CCN(c3ncccn3)CC2)c([N+](=O)[O-])c1`, the result was inactive.
